PubChem BioAssay AID677 (Vanderbilt High Throughput Screening Facility, 2007)
In all, about 1,700 compounds went through this assay and about 720 (42%) were called active.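 How the source made its calls: active means calcium response below the same-plate mean of wells given acetylcholine alone at its 80%-effect dose, minus 3 SD; inactive means the rest.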 The set was probably picked from earlier hits. Only a sample is shown.

biological target: Muscarinic acetylcholine receptor M1 (Rattus norvegicus) (UniProt P08482); assay: blockers of ACh-evoked M1 calcium signal – CHO cells, Fluo-4 calcium, duplicate, confirmation (AID 677); conditions: ACh EC80 antagonism, at 10 µM, active compounds read low;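 further: raw fluorescence intensity difference in arbitrary instrument units and not normalized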
Sequence (P08482 whole entry, looked up): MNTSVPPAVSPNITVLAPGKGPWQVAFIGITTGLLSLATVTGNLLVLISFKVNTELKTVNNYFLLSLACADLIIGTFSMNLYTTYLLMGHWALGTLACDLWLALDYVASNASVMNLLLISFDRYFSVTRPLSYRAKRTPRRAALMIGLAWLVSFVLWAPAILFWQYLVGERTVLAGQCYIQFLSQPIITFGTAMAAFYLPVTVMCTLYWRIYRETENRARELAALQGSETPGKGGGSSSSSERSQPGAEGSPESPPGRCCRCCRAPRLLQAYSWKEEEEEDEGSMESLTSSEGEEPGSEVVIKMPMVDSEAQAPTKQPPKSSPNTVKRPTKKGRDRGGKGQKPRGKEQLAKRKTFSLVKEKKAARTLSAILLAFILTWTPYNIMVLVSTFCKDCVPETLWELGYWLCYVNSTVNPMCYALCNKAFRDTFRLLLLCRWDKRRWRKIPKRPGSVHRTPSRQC

Calcium response (max-min fluorescence), inactive:
CN1CCN(CC(=O)Nc2sc3c(c2C#N)CCC(C(C)(C)C)C3)CC1 (stereo not given) 551, COCCn1c(SCC(=O)Nc2cc(Cl)ccc2OC)nc2c(c1=O)SC(C)C2 (stereo not given) 596, Cc1c(C)c2cc3c4c(oc3c(C)c2oc1=O)CCCC4 548, C=CCSc1nc2ccccc2[nH]1 649, O=C(CCN1C(=O)COc2ccccc21)NCCCN1CCN(c2ccc(F)cc2)CC1 484, CCOC(=O)c1c(NC(=O)CSc2nnc(CN3CCOCC3)n2C)sc2c1CCCC2 535, COc1cccc2sc(Nc3nc(C)c(C(C)=O)s3)nc12 507, COc1ccc(CCn2c(=N)c(C(=O)NCc3ccco3)cc3c(=O)n4cccc(C)c4nc32)cc1 489, COc1ccc(-c2noc(CN(C)S(=O)(=O)c3ccc(C)cc3)n2)cc1 520, C=CCn1c(=S)[nH]c2nc3c(cc2c1=O)COC(C)(C)C3 521, O=S(=O)(CCc1nc2ccccc2o1)c1ccc(Cl)cc1 608, O=C(c1ccco1)N1CCN=C1SCc1cccc(Cl)c1 602, CC1=Nn2c(nnc2-c2ccccc2)SC1 675, COc1ccc(S(=O)(=O)Nc2ccc3c(c2)OCO3)cc1Cl 516, CCC1(C)Cc2c(sc3nc4n(c(=O)c23)CCCS4)CO1 (stereo not given) 471, CCOC(=O)N1CCN(S(=O)(=O)c2cc(Br)cc3c2N(C(=O)C2CC2)CC3)CC1 646, COc1ccccc1OCCOc1ccc(/C=N/n2cnnc2)cc1 587, CCC(=O)c1ccc(OCC(O)CN2CCN(c3cccc(C(F)(F)F)c3)CC2)cc1 (stereo not given) 531, N#CC(C(=O)c1ccc(S(=O)(=O)N2CCCCCC2)cc1)c1nc2ccccc2[nH]1 (stereo not given) 689, O=C(Nc1ccncc1)c1c(F)cccc1F 653, CC1(C)Cc2c(sc3nc4n(c(=N)c23)CCCCC4)CO1 398, CCC/C(O)=C1\C(=O)CC(C)(C)CC1=Nc1ccccc1OC 647, CCCCCOC(=O)NCCOC(=O)Nc1ccc(C(=O)OCC)cc1 655, CCN1C(=O)/C(=C2\SC(N3CCCCC3)=NC2=O)c2ccccc21 460, COC(=O)c1ccc(NC(=O)CN(c2ccc(C)cc2)S(=O)(=O)c2c(C)n[nH]c2C)cc1 538, CCCCN(CCCC)C(=O)CCS(=O)(=O)c1ccc2c(c1)n(C)c(=O)c(=O)n2C 581, CCOC(=O)c1c(-c2ccc(C)cc2C)csc1NC(=O)CSc1nnnn1C 519, Cc1cc(C)n(-c2nc(SCC(=O)N3CCCC3)c3c4c(sc3n2)CCCC4)n1 466, COc1cc(OC)c(C(=O)NC2CC(C)(C)NC(C)(C)C2)cc1OC 510, COCCN(C(=O)CCC(=O)Nc1ccccn1)C(C(=O)NCCC(C)C)c1ccc(OC)cc1 (stereo not given) 575, COC(=O)c1ccc(C2C3=C(Nc4nnnn42)c2ccccc2OC3)cc1 (stereo not given) 596, O=C(c1ccc(S(=O)(=O)N2CCOCC2)cc1)N1CCN(c2ccccc2)CC1 556, CCOC(=O)N1CCN(CC(=O)Nc2cc(C)nn2-c2nc3ccccc3s2)CC1 645, COc1cccc(OCCOc2cccc(/C=N/n3cnnc3)c2)c1 588, Cc1ccc(-c2csc3nnc(SCC(=O)NCc4ccco4)n23)cc1 620, CCOc1ccccc1C(=O)NCCCn1ccnc1 665, CC1CCCC(C)N1CCCNC(=O)c1cc2c(=O)n(C)c3ccccc3c2n1C (stereo not given) 487, COc1cc(Cl)c(C)cc1NC(=O)CSc1nnc(-c2ccco2)n1CC(C)C 533, CN(C)[C@@H]1C(=O)C(C(N)=O)=C(O)[C@@]2(O)C(=O)C3=C(O)c4c(O)ccc(Cl)c4[C@@H](O)[C@H]3C[C@@H]12 610, C=C(C)Cn1c(N2CCCC2)nc2c1c(=O)[nH]c(=O)n2C 505, CCC(C)(NC(=O)c1ccccn1)C(=O)NC1CCCCC1 (stereo not given) 623, O=C(NCC(F)(F)F)Nc1nnc(C(F)(F)F)s1 552, COc1ccc(-c2nnn(Cc3nc(N)nc(N4CCCCC4)n3)n2)cc1 539, O=C(NC1=NCCS1)c1ccc(Cl)s1 680

Calcium response (max-min fluorescence), active:
Cc1ccsc1-c1nc(CSCC(=O)NCCN2CCCC2)c(C)o1 379, CCCCN(C)C(=O)c1ccc2c(c1)N(CC)C(=O)c1ccccc1S2(=O)=O 320, Cc1ccc(-c2noc(CCC(=O)Nc3ccccc3N3CCN(C)CC3)n2)cc1 535, CCOC(=O)Nc1ccc2c(c1)N(C(=O)CN1CCN3CCCC3C1)c1ccccc1CC2 (stereo not given) 476, O=C(NCCCN1CCCCCC1)C1CC(=O)N(C2CCCC2)C1 (stereo not given) 430, CCn1c(=N)n(CC(=O)c2cccc(OC)c2)c2ccccc21 447, CN1CCN(c2ccc(NC(=O)COc3ccc(Cl)cc3Cl)cc2)CC1 339, Cc1ccccc1C(OCC(O)CN1CCCCC1CCO)c1ccccc1 (stereo not given) 337, CCN1CCN(c2c(Cl)cccc2NC(=O)c2ccc(Br)o2)CC1 179, O=C(Cc1cccs1)N1CCCC(c2nc(-c3ccc(S(=O)(=O)N4CCCC4)cc3)no2)C1 (stereo not given) 457, Cc1cccc(N2CCN(Cc3c(C)n(C)n(-c4ccccc4)c3=O)CC2)c1C 413, CCn1c(=O)cc(OCC(=O)NCCCN2CCN(c3cccc(Cl)c3)CC2)c2ccccc21 499, Cc1nc2c(-c3ccc(F)cc3)c(C)nn2c(C)c1CCC(=O)N1CCN(c2ccccn2)CC1 512, O=C(C(NS(=O)(=O)c1cccc2nsnc12)c1ccccc1)N1CCN(c2ccccn2)CC1 (stereo not given) 430, O=C(CCCN1C(=O)CSc2ncccc21)N1CCN(c2cccc(C(F)(F)F)c2)CC1 462, Cc1nc2ccccc2c2oc(C(=O)NCCCN3CCC(C)CC3)cc12 498, CC12CN(Cc3ccccc3)CC(C)(CN(Cc3ccccc3)C1)C2=NO 113, CN(C)CCOC(=O)C(c1ccccc1)C1(O)CCCC1 (stereo not given) 17.7, CCOC(=O)C1CCN(Cc2coc3ccc(Cl)cc3c2=O)CC1 351, CCOC(=O)N1CCN(C(=O)C2CCCN(c3ncnc4c3sc3cccc(F)c34)C2)CC1 (stereo not given) 126, COC(CCN(C)C)(c1ccccc1)c1ccccc1 226, Cn1c(CCN2CCCCCC2)nc2cc(NC(=O)Nc3ccccc3)ccc21 252, CCN(CCCCOC(=O)c1ccc(OC)c(OC)c1)C(C)Cc1ccc(OC)cc1 (stereo not given) 18.8, CCOC(=O)c1[nH]c2ccc(OC)cc2c1NC(=O)CCN1CCN(Cc2ccccc2)CC1 218, CC1(C)CN=C(N2CCN(c3ncnc4sc5c(c34)CCCC5)CC2)S1 344, CCCCOc1ccc(C(C)(O)CCN2CCOCC2)cc1 (stereo not given) 448, O=S(=O)(c1ccc(OCC(O)CN2CCN(c3ccccc3Cl)CC2)cc1)N1CCOCC1 (stereo not given) 515, CCOC(=O)C1=C(CC)Nc2ccccc2N=C1NC(=O)c1cccc(S(=O)(=O)N2CCCC2)c1 466, CSc1nnc2c(n1)OC(c1ccsc1)N(C(C)=O)c1ccccc1-2 (stereo not given) 250, CC(C)(C)n1nnnc1C(c1cccs1)N(Cc1cccnc1)CC1CCCO1 (stereo not given) 380, CCC(C(=O)OCCN(CC)CC)c1ccccc1 (stereo not given) 24, O=C(c1ccc(-n2cnnn2)cc1)N1CCN(C(c2ccccc2)c2ccccc2)CC1 100, O=C(C(c1ccccc1)c1ccccc1)N1CCN(CC(O)COc2ccccc2)CC1 (stereo not given) 490, O=C1NC(Nc2nc3ccccc3s2)(C(F)(F)F)C(=O)N1C1CCCCC1 (stereo not given) 339, c1ccc(-c2cc(-c3nnc4sc(-c5ccccn5)nn34)[nH]n2)cc1 437, CCOC(=O)N1CCN(C(=O)C2CCN(c3ncnc4c3sc3cccc(F)c34)CC2)CC1 468
